Rows were chosen to be rich in hits. Some 1.2% of all compounds tested hit in one or more screens of this group.
3CLpro inhibitor: SARS-CoV 3CLpro protease inhibition; P0C6X7; recombinant SARS-CoV 3CLpro, quenched FRET peptide cleavage; inhibition, % at 6 µM; actives 0.14% (n = 290,000); AID 1706; in the data active means inhibition above about 12%
SSB-PriA inh: blocks PriA binding to SSB C-terminal tail | AID 1272365 | inhibition, % at 33 µM | AlphaScreen SSBct-PriA binding, biotinylated peptide | actives 0.6% (n = 430,000); in the data active means inhibition mostly above about 37%, no sharp cut-off; inactive means mostly below about 20%;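 further: plate controls were negative control peptide for no effect and reference peptide for full effect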
PrPC surface inh: reduces human prion protein on the cell surface. inhibition, % at 13.8 µM. AID 720596. P04156. cell surface PrPC, TR-FRET read-out. actives 0.43% (n = 370,000); in the data active means inhibition above about 24%; further: 0% = median of the test wells and 100% = reference compound wells
PrP UTR inh: suppresses PrP 5' UTR mRNA reporter expression; actives 0.35% (n = 340,000); inhibition, % (test concentration not listed); cell-based PrP 5' UTR mRNA reporter, plate reader; in the data active means inhibition above about 52%; further: 0 = median of the neutral control wells
BJeLR viability: BJeLR cell viability loss; BJeLR (HRASV12) viability, CellTiter-Glo ATP luminescence, 48 h; inhibition, % (no concentration beside the values); actives 0.17% (n = 300,000); in the data active means inhibition above about 50%
PrPC TRFRET cf: cell surface PrPC inhibition, TR-FRET confirmation; shares compounds with PrPC surface inh; cell surface PrPC level; AID 743200; inhibition, % at 13.8 µM; actives 65% (n = 1,500); in the data active means inhibition above about 25%
LD9 tox: counter-screen for PrPc inhibitors: cytotoxicity in LD9 cells; shares compounds with PrPC surface inh; luminescence viability; inhibition, % at 13.8 µM; actives 29% (n = 1,500); in the data active means inhibition above about 9.5%
Active calls of the source: *; i = inactive; x = no result given.

SMILES	3CLpro inhibitor	SSB-PriA inh	PrPC surface inh	PrP UTR inh	BJeLR viability	PrPC TRFRET cf	LD9 tox
CCCCC(=O)NC(c1ccccc1Cl)c1ccc2cccnc2c1O (stereo not given)	3.9	-13.6	38.6*	1.8	6.2	31.6*	30.2*
CNC(=O)c1cc2c(s1)CCCCCC2	-3.9	-10.5	3.9	-63.8	-6.6	x	x
CCOC(=O)Cc1csc(NC(=O)c2cc3c(s2)CCCC3)n1	-0.7	-5.6	29.9*	-32.6	9.4	24.6*	-5.5
O=C(Nc1ccc2ccccc2c1)c1cnccn1	-3.4	3.0	-24.1	-51.2	3.7	x	x
Cc1cc(C(=O)O)cc(S(=O)(=O)NNC(=O)c2cccs2)c1C	1.5	-5.8	42.0*	11.4	-0.2	3.0	2.5
COc1cccc2sc(Nc3nnc(-c4ccc(F)cc4)o3)nc12	-2.1	4.5	26.5*	-36.2	4.5	33.5*	-3.5
O=C(Nc1ccccc1)c1ccc(CSc2ncccn2)cc1	1.0	-7.3	36.8*	-101.0	12.4	38.2*	1.7
CCOc1ccc2c(c1)C(NC(C)=O)C(=O)N2CCN1CCOCC1 (stereo not given)	11.6	-8.6	-5.5	-24.6	3.2	x	x
Cc1ccc(NS(=O)(=O)c2cc(C(=O)NCc3ccccn3)ccc2Cl)cc1C	-3.1	3.6	47.0*	-10.4	-5.6	59.9*	6.4
Cc1nnsc1C(=O)N1CCC(n2c(=O)[nH]c3ccc(F)cc3c2=O)CC1	x	-5.0	x	x	x	x	x
CC(C)c1ccc(NC(=O)C2CCCN(S(=O)(=O)c3ccc4c(c3)C(C)(C)C(=O)N4C)C2)cc1 (stereo not given)	8.2	-8.0	78.8*	-3.5	10.5	72.7*	-1.8
CCOc1ccc(NC(=O)CCSc2ccc3ccccc3n2)cc1	5.1	2.0	61.9*	-24.9	-10.4	60.2*	2.8
O=C(Nc1cc(S(=O)(=O)N2CCOCC2)ccc1N1CCCC1)c1cc2c(s1)CCCC2	x	x	52.1*	x	x	74.7*	-5.1
Cc1ccnc(NC(=O)Cc2ccc(-c3ccccc3)cc2)c1	1.1	-21.0	34.8*	-37.5	9.7	40.9*	7.6
CCCCC(=O)NC(c1ccccc1)c1ccc2cccnc2c1O (stereo not given)	-1.3	-5.8	29.1*	21.4	25.3	26.9*	19.2*
O=C(Cn1cnc2c(cnn2C2CCS(=O)(=O)C2)c1=O)Nc1ccc(Cl)cc1 (stereo not given)	x	-6.0	x	x	x	x	x
CCCCCc1c(CC)ncn1CCc1ccccc1OC	x	x	28.9*	x	x	19.4	22.1*
O=C(Nc1ccc(N2CCOCC2)cc1)c1cc2c(s1)CCCCC2	3.2	-0.8	25.0*	-22.3	2.1	12.4	11.9*
O=C(CSc1ccc([N+](=O)[O-])cn1)Nc1ccc2c(c1)OCCO2	3.3	-1.2	41.2*	-25.3	0.5	-10.6	-0.2
COC(=O)C1=C(C)N(Cc2cccc(C(F)(F)F)c2)C(=NCc2cc(OC)c(OC)c(OC)c2)NC1CCc1ccccc1 (stereo not given)	x	x	31.3*	x	x	26.1*	5.2
COc1ccccc1Sc1nc(-c2ccccn2)ncc1OC	-1.3	23.4	10.0	-4.5	-0.1	x	x
COc1cc(C=NNC(=O)c2ccc(COc3cc(C)ccc3C(C)C)cc2)cc(OC)c1O	x	-19.7	x	x	x	x	x
Cc1csc(NC(=O)c2cc3c(s2)CCCCC3)n1	2.9	6.6	25.3*	48.8	14.0	16.0	0.9
N#Cc1c(-c2cccs2)nc(SCc2ccc(Cl)cc2)[nH]c1=O	6.2	-14.0	109.0*	-23.9	-6.8	119.1*	-7.2
Cc1ccc(Cn2nc(-c3cccs3)c3sc(N4CCCC4)nc3c2=O)cc1	x	-12.0	x	x	x	x	x
SMILES	3CLpro inhibitor	SSB-PriA inh	PrPC surface inh	PrP UTR inh	BJeLR viability	PrPC TRFRET cf	LD9 tox
Cn1cccc(C(=O)NCc2ccnc(-c3ccsc3)c2)c1=O	x	-11.0	x	x	x	x	x
Cc1csc(NC(=O)c2cc3c(s2)CCCC3)n1	-0.3	2.6	26.2*	-9.0	5.9	20.5	6.7
C(=NNc1nc2ccccc2[nH]1)c1ccncc1	x	-18.8	x	x	x	x	x
CCCCc1ccc(NC(=O)CSc2nc(=O)n3cc(Cl)ccc3n2)cc1	x	-8.0	x	x	x	x	x
Cn1cnnc1SCCNC(=O)c1ccc(-n2cncn2)nn1	x	-6.0	x	x	x	x	x
CSC1CC2CCC(C1)N2C(=O)Cc1ccc(Br)cc1 (stereo not given)	x	33.0	x	x	x	x	x
COC1=CC(=O)c2c(ccc3ncnc(N)c23)C1=O	x	1.2	60.9*	31.7	x	84.4*	98.4*
CCc1c(C)nc(N)nc1N1N=C1SCC(N)=O	3.2	-8.2	26.0*	-23.3	-11.7	25.5*	-3.0
CC1CC2C(C(O)CC3(C)C2CCC3(O)C(=O)CO)C2(C)C=CC(=O)C=C12 (stereo not given)	x	-6.8	-0.8	-11.7	x	x	x
Cc1ccc(S(=O)(=O)NCCCN2CCCC2)cc1	-2.3	-2.9	54.6*	-30.6	9.6	-1.1	-10.3
O=C(CSc1ncnc2ccccc12)Nc1cccc(S(=O)(=O)N2CCOCC2)c1	3.3	-4.7	68.0*	-44.9	2.6	65.6*	3.0
O=C(CCl)Nc1cc(-c2ccccc2)nn1-c1ccccc1	11.6	-9.1	-1.8	-8.3	-0.3	x	x
COc1ccc(C(=O)Nc2ccc(Oc3ncnc4sc5c(c34)CCCC5)cc2)cc1OC	x	-33.0	x	x	x	x	x
COC(=O)CSc1ncnc2scc(-c3ccccc3)c12	0.3	-23.7	50.3*	-9.8	2.1	67.0*	-1.4
CCCC(=O)NC(c1ccc(OC)cc1)c1ccc2cccnc2c1O (stereo not given)	2.0	33.0	27.2*	16.0	30.8	26.0*	31.7*
COc1ccccc1N1CCN(C(=O)c2ccc(=O)n(C)n2)CC1	x	-17.0	x	x	x	x	x
O=C(CCS(=O)(=O)c1ccc(Cl)cc1)Nc1nnc(CCSc2ccccc2)o1	x	-8.0	x	x	x	x	x
CCCC(=O)Nc1c2c(nc3ccccc13)N(c1ccccc1)CC2	6.0	-9.8	x	-0.4	1.6	x	x
O=C(Nc1nc(-c2ccccn2)cs1)c1ccc(Cl)c(S(=O)(=O)N2CCCCCC2)c1	x	51.6	x	x	x	x	x
O=C(c1ccccc1)N1CCSC1=S	6.9	-8.2	-3.9	3.9	-2.6	x	x
Cc1cccc(CS(=O)(=O)NCc2nn(C)c3c2COCC3)c1	x	-6.0	x	x	x	x	x
Cc1ccc(C(=O)NCc2ccncc2)cc1S(=O)(=O)Nc1cccc(C)c1C	-1.1	4.7	24.5*	-20.0	-7.8	32.5*	-3.1
O=C(Cc1csc(Nc2ccc(F)cc2)n1)NCCC1=CCCCC1	x	-13.0	x	x	x	x	x
CN1C(=O)C(C)(C)c2cc(S(=O)(=O)N3CCCC(C(=O)Nc4ccc(Cl)cc4)C3)ccc21 (stereo not given)	1.5	9.6	80.6*	-19.1	7.4	73.2*	4.4
Cc1c([N+](=O)[O-])c(C/C=N/O)nn1C	4.0	i	33.0*	-8.4	-11.0	6.9	-2.7
COc1cccc2cc(C(=O)N(C[C@H]3CCCO3)c3nc4c(C)ccc(C)c4s3)oc12	x	-8.0	x	x	x	x	x
O=[N+]([O-])c1cccnc1Sc1ncccc1O	x	34.9	x	x	x	x	x
Nc1nc(N)c2cc(S(=O)(=O)c3cccc(C(F)(F)F)c3)ccc2n1	x	x	5.3	x	x	x	x
